This is part of a sample that, as a whole, favours compounds with a hit. Of some 83,000 tested, about 20% had one in any assay.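 Treatment: one concentration, 48 hours, 96-well format. Scoring: percent growth, with anything below 10 considered active.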 Calls of active or inactive are those of the source.
How the values were obtained:
Assay in all cases: NCI-60 one-dose screen, 48 h (100 = growth as untreated, 0 = no growth, -100 = all killed)
Conditions in all cases: 10 µM unless noted
NCI-H226 lung = system: NCI-H226 lung
NCI-H322M lung = system: NCI-H322M lung
HOP-62 NSCLC = system: HOP-62 NSCLC
NCI-H460 lung = system: NCI-H460 lung
HOP-92 NSCLC = system: HOP-92 NSCLC
NCI-H522 lung = system: NCI-H522 lung
A549/ATCC NSCLC = system: A549/ATCC NSCLC
786-0 renal = system: 786-0 renal
COLO 205 colon = system: COLO 205 colon

Measured: growth

COc1ccc(/C(=C\c2cc(OC)c(OC)c(OC)c2)C(=O)N2CCN(c3ccccc3)CC2)cc1O
inactive: NCI-H226 lung 98.8% | NCI-H322M lung 100% | HOP-62 NSCLC 99% | NCI-H460 lung 106% | HOP-92 NSCLC 85.9% | NCI-H522 lung 84.4% | A549/ATCC NSCLC 90% | 786-0 renal 103% | COLO 205 colon 111%

CC1=C(C(=O)Nc2ccc(F)cc2)C(c2ccccc2)C2=C(CC(C)(C)CC2=O)N1 (stereo not drawn)
inactive: NCI-H226 lung 84.9% | NCI-H322M lung 95.9% | HOP-62 NSCLC 96.1% | NCI-H460 lung 73% | NCI-H522 lung 53.4% | A549/ATCC NSCLC 76.7% | 786-0 renal 84.6% | COLO 205 colon 99.2%
active: HOP-92 NSCLC -3.3%

COc1cc(C2Nc3ccccc3S2)cc(CN2CCOCC2)c1O (stereo not drawn)
inactive: NCI-H226 lung 92.3% | NCI-H322M lung 116% | HOP-62 NSCLC 86.1% | NCI-H460 lung 52.7% | HOP-92 NSCLC 103% | A549/ATCC NSCLC 73.6% | 786-0 renal 104% | COLO 205 colon 89.6%
active: NCI-H522 lung -2.67%

CCOc1ccc([C@@H]2[C@@H](Oc3ccccc3)C(=O)N2c2cc(OC)c(OC)c(OC)c2)cc1
inactive: NCI-H226 lung 41.5% | NCI-H322M lung 38.6% | HOP-62 NSCLC 27.4% | HOP-92 NSCLC 63.3% | NCI-H522 lung 10.5% | A549/ATCC NSCLC 23.1% | 786-0 renal 10.1%
active: NCI-H460 lung 7.32% | COLO 205 colon -47.2%

CNCc1cccc2c1OCCOCCOCCC(C)S(=O)(=O)c1ccc(cc1)-c1cnc(N)c(n1)C(=O)N2 (stereo not drawn)
inactive: NCI-H226 lung 31.6% | NCI-H322M lung 67% | HOP-62 NSCLC 37.7% | NCI-H460 lung 11.2% | HOP-92 NSCLC 80.3% | NCI-H522 lung 34.4% | A549/ATCC NSCLC 33% | 786-0 renal 10.6% | COLO 205 colon 33.7%

COc1ccc(C2CC(c3cccc(Nc4ccnc5cc(Cl)ccc45)c3)=NN2c2ccccc2)cc1 (stereo not drawn)
inactive: NCI-H226 lung 89% | NCI-H322M lung 75% | HOP-62 NSCLC 60% | NCI-H460 lung 43.7% | HOP-92 NSCLC 57.8% | NCI-H522 lung 54.4% | A549/ATCC NSCLC 52.1% | 786-0 renal 91.8% | COLO 205 colon 80.4%

Cc1nc2ccc(Nc3nc(N4CCOCC4)nc(N4CCN(C)CC4)n3)cc2n1Cc1ccccc1
inactive: NCI-H226 lung 95.8% | NCI-H322M lung 76.1% | HOP-62 NSCLC 86.6% | NCI-H460 lung 97.8% | HOP-92 NSCLC 64.5% | NCI-H522 lung 93.2% | A549/ATCC NSCLC 85.1% | 786-0 renal 72.8% | COLO 205 colon 73.2%

COc1cc(/C=C2\C(=O)Nc3ccc(N(C)C)cc32)cc(OC)c1OC
inactive: NCI-H226 lung 25.8% | NCI-H322M lung 37.6% | HOP-62 NSCLC 45.5% | HOP-92 NSCLC 33.2% | NCI-H522 lung 23.8% | 786-0 renal 28.4% | COLO 205 colon 28%
active: NCI-H460 lung 6.86% | A549/ATCC NSCLC -3.78%

CCOC(=O)Nc1ccc2nc(-c3cscn3)[nH]c2c1
inactive: NCI-H226 lung 63.5% | NCI-H322M lung 63.1% | HOP-62 NSCLC 54.1% | NCI-H460 lung 21.7% | HOP-92 NSCLC 114% | NCI-H522 lung 43.7% | A549/ATCC NSCLC 45% | 786-0 renal 67.7% | COLO 205 colon 29%

O=C1C=CC(=O)N1c1cccc(N2C(=O)C=CC2=O)c1
inactive: NCI-H226 lung 111% | NCI-H322M lung 116% | HOP-62 NSCLC 114% | NCI-H460 lung 119% | HOP-92 NSCLC 94.9% | A549/ATCC NSCLC 101% | 786-0 renal 108%
active: NCI-H522 lung -73.1% | COLO 205 colon -48.1%

C#CC[C@@H]1C[C@]2(C)[C@H]3CC=C4[C@H]5CC(C)(C)CC[C@]5(C(=O)NCCCCN)CC[C@@]4(C)[C@]3(C)CC[C@H]2C(C)(C)[C@H]1OC(C)=O
inactive: NCI-H226 lung 90.3% | NCI-H322M lung 36% | HOP-62 NSCLC 92.2% | NCI-H522 lung 70.1% | A549/ATCC NSCLC 27.8%
active: NCI-H460 lung -27.6% | HOP-92 NSCLC 2.98% | 786-0 renal 6.69% | COLO 205 colon -49.7%

Cc1ccc(N2C3c4ccccc4N(S(=O)(=O)c4ccc(C)cc4)C2c2ccccc2N3S(=O)(=O)c2ccc(C)cc2)cc1
inactive: NCI-H226 lung 94.3% | NCI-H322M lung 106% | NCI-H460 lung 99.5% | HOP-92 NSCLC 101% | NCI-H522 lung 106% | A549/ATCC NSCLC 97.1% | 786-0 renal 112% | COLO 205 colon 115%

COc1ccc(Nc2ncccc2C(=O)NCc2cn(Cc3cc(OC)cc(OC)c3)nn2)cc1
inactive: NCI-H226 lung 98.3% | NCI-H322M lung 105% | HOP-62 NSCLC 81.9% | NCI-H460 lung 98.3% | HOP-92 NSCLC 93.2% | NCI-H522 lung 79.4% | A549/ATCC NSCLC 89.5% | 786-0 renal 95.3% | COLO 205 colon 114%

CN(C)c1ccc(/C=C(\C#N)c2nc3ccccc3n2C)cc1
inactive: NCI-H226 lung 77.8% | NCI-H322M lung 46.5% | HOP-62 NSCLC 89.7% | NCI-H460 lung 13.8% | HOP-92 NSCLC 86.4% | A549/ATCC NSCLC 31% | 786-0 renal 47.4% | COLO 205 colon 19.4%
active: NCI-H522 lung 3.96%

Cc1ccc(N=CNN=C(N)N)cc1
inactive: NCI-H226 lung 92% | NCI-H322M lung 111% | HOP-62 NSCLC 102% | NCI-H460 lung 120% | HOP-92 NSCLC 109% | NCI-H522 lung 95.4% | A549/ATCC NSCLC 100% | 786-0 renal 115% | COLO 205 colon 113%

O=C(NO)c1ccc(NCc2csc3ccccc23)cc1
inactive: NCI-H226 lung 64.8% | NCI-H322M lung 85.7% | HOP-62 NSCLC 65.3% | NCI-H460 lung 39.8% | HOP-92 NSCLC 71.7% | NCI-H522 lung 33.1% | A549/ATCC NSCLC 70.3% | 786-0 renal 71.3% | COLO 205 colon 50.1%

Reference: PubChem BioAssay (NCI)
